Shown are actives, neighbours in structure and some others; about 19% of the full set was active somewhere.
TDP1 cell noCPT: qHTS for Inhibitors of human tyrosyl-DNA phosphodiesterase 1 (TDP1): qHTS in cells in absence of CPT. AID 686978, 2013. Potency, µM (titrated, usually from 46.2 µM), usual class: inhibitors. 15% of 420,000 active. DT40 Tdp1-/- hTDP1 cells, no CPT, ATP luminescence, 48 h; also: nearly all actives have a fitted effect of over 55% in size
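Camptothecin absent (DMSO only). Human TDP1-complemented DT40 knockout cells, 400 cells/well, 37 °C for minimum 48 hr; ATP measured via CellTiter-Glo, 30 min dark incubation, luminescence.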
TDP1 cell CPT: DT40-hTDP1 cell growth loss with CPT; chicken DT40 Tdp1-/-;hTDP1 cells + 20 nM CPT, ATP luminescence, 48 h; Potency, µM (series often up to 46.2 µM), actives largely listed as inhibitors; 12% of 420,000 active; also: nearly all actives have a fitted effect of over 55% in size
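Chicken DT40 Tdp1-/- cells complemented with human TDP1, 400 cells/well, exposed to compounds plus 20 nM camptothecin for at least 48 h at 37 C; viability read as ATP content by CellTiter-Glo luminescence.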
HT1080NT lethal: kills 2HG-producing HT-1080-NT fibrosarcoma cells; HT-1080-NT fibrosarcoma viability, CellTiter-Glo ATP luminescence, 48 h; Potency, µM (highest dose often 46.1 µM), most hits filed as cytotoxic; 1.6% of 360,000 active;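 also: NT is the 2HG producing partner of a matched IDH1 knockdown line; nearly all actives have a fitted effect of over 55% in size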
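Read-out is CellTiter-Glo luminescence after 10 minutes at room temperature, following 48 hours' compound treatment of HT-1080-NT cells (750 cells/well, RPMI, 5% FBS, 37 degrees C).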
HT1080 IDH1KD tx: kills HT-1080 cells with IDH1 knockdown; HT-1080 IDH1 knockdown viability, ATP luminescence, 48 h; Potency, µM (top dose mostly 46.1 µM), actives largely listed as cytotoxic; 2% of 360,000 active; AID 686971
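Assay cells: HT-1080 with IDH1 knockdown, 750 per well, RPMI/5% FBS. Exposure: 48 h at 37 °C following 2 h pre-incubation. Read: CellTiter-Glo luminescence; fitted concentration-response, curve class assigned.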
IL-1B inflam inh: inflammasome signaling inhibition, IL-1 beta readout; 4.7% of 360,000 active; AID 743279; THP-1 LPS/ATP IL-1B secretion, AlphaLISA, 16 h; hits give low values; activity change, % at 57.5 µM; in the data active = activity change below about -50%; inconclusive = mostly about -30% to -49%
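THP-1 cells pretreated 1 hr with compounds (up to 57.5 uM final), then stimulated with LPS (250 ng/mL final) plus ATP (1.25 mM final); secreted IL-1B measured by AlphaLISA after 16 hr, decreased signal indicating inhibition.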
Hits are given with their value; - = inactive; ? = inconclusive; . = no result given; [ ] = dose if it differs, or a comment. Unless noted, calls follow the shape of the dose curve; as a rule, active = well fitted curve in the direction sought with a large enough effect; inconclusive = small, poorly fitted or top-dose-only effect, or another doubt; inactive = no such curve, though single readings can be large; an effect the other way counts as inactive or inconclusive.

SMILES	TDP1 cell noCPT	TDP1 cell CPT	HT1080NT lethal	HT1080 IDH1KD tx	IL-1B inflam inh
CN(C)CCc1c[nH]c2ccccc12	-	-	.	.	.
Cn1cc(C(=O)N2CCCCC2)c2ccccc21	-	-	-	-	-
Cc1oc(-c2cccs2)nc1CSCC(=O)N1CCC2(CC1)OCCO2	?	-	-	-	-
CCCCCn1c(=O)c(C(=O)Nc2ccccc2)c(O)c2ccccc21	5.17µM	4.11µM	-	-	-
O=C(Nc1ccc(Cl)cc1)C1CCN(C(=O)c2cccs2)CC1	?	-	-	-	-
CC(=O)Nc1cccc(-c2ccnc3c2CC(C(=O)NCc2ccco2)O3)c1 (centres undefined)	1.64µM	1.84µM	?	2.31µM	-
CC12CCC3C(CCC4(O)CC(O)CCC34C=O)C1(O)CCC2C1=CC(=O)OC1 (centres undefined)	7.3µM	10µM	1.6µM	1.5µM	?
O=C1NC(=S)NC(=O)C1=Cc1ccc(Br)s1	9.2µM	10µM	?	?	-100
O=C(c1cc(S(=O)(=O)N2CCC3(CC2)OCCO3)ccc1F)N1CCC2(CC1)OCCO2	-	-	-	-	-
CC(C)C[C@H](NC(=O)[C@H](Cc1ccccc1)NC(=O)CNC(=O)[C@@H](NC(=O)[C@@H](N)Cc1ccc(O)cc1)[C@H](C)O)C(=O)N[C@H](C(=O)O)[C@H](C)O	-[4.12 µM]	-[4.12 µM]	.	.	.
CN(C)CCN(C)CCc1ccc(Cl)c(Cl)c1	21µM	16µM	.	.	.
COC(=O)C1=Nc2ccccc2/C1=C\c1c(O)n(-c2cc(OC)ccc2OC)c(=O)[nH]c1=O	-	-	-	-	-
CCOC(=O)[C@]12Cc3cc(OC)ccc3[C@H]1N(C(C)C)C(=O)c1cc(OC)ccc12	18µM	21µM	21µM	21µM	-117
CCCCCc1nc2ccccc2c(=O)n1-c1ccc(C)cc1	?	-	.	.	.
CC1(C)CC(n2[nH]c(=O)c3c2NC(=O)CSC3c2ccccc2)CCO1 (centres undefined)	?	?	-	-	-
CCOC(=O)CNC(=O)N1Cc2ccccc2-n2nncc2C1	-	-	-	-	-
Cc1ccc(Cl)cc1N1CCN(C(=O)C2CCN(Cc3nc(-c4ccc(Cl)cc4)oc3C)CC2)CC1	15µM	?	.	.	.
Clc1ccc2c(c1)C(c1ccccc1)=NCc1nncn1-2	-	-	.	.	.
O=C1NCN(c2ccccc2)C12CCN(C(c1ccccc1)c1nnnn1-c1ccc3c(c1)OCCO3)CC2 (centres undefined)	?	?	?	?	-
C=C(C)C1CNC(C(=O)O)C1CC(=O)O (centres undefined)	-	-	.	.	.
C=C(C)C1Cc2c(ccc3c(=O)c4c(oc23)COc2cc(OC)c(OC)cc2-4)O1 (centres undefined)	-[9.04 µM]	-[9.04 µM]	.	.	.
CC(=O)OC1CCC2(C)C(CCC3C2CC(=O)C2(C)C3CC(N3CC3)C2C(C)=O)C1 (centres undefined)	13µM	7.3µM	-	-	-72
CCOC(=O)C1=C(Cc2ccc(Cl)cc2)C(=O)c2ccccc2C1=O	4.61µM	4.61µM	11.2µM	10µM	-88.8
COC(=O)C1=C(c2cccc(C#N)c2)C[C@@H]2CC[C@H]1N2C(=O)NCCc1ccccc1	?	-	-	-	-
CCC(=O)Nc1ccccc1-c1nc2ccccc2n(C(CC)C(=O)Nc2cccc(Cl)c2)c1=O (centres undefined)	21µM	26µM	.	.	.
CC1=C(O)C(=O)[C@H]2O[C@@H]2C1=O	10.6µM	7.5µM	.	.	.
COc1ccc(CNCCC(c2ccc(OC(C)C)cc2)C(C)C)cc1OC (centres undefined)	16µM	?	?	?	-98
